Measured values taken from PubChem BioAssay (NCI).
About 79,000 compounds went through this panel and 15% of them were active in at least one assay; those are over-represented in the sample as a whole. Unmarked numbers belong to inactive results. Activity calls are given as the source filed them. Rule as the data show it: active = growth inhibition above about 70%; inactive = the rest.

Assay: NCI Yeast Anticancer Drug Screen. Data for the sgs1 mgt1 strain (AID 161);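 also: 0% = growth of cultures given vehicle only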
Settings: S. cerevisiae sgs1 mgt1 strain, at 50.0 µM, stronger effect = higher value
Procedure: Growth inhibition of yeast strains with defined genetic alterations is measured as a screen for potential anti-cancer activity. Selected strains with alterations in DNA damage repair or cell cycle control were exposed to compounds and growth inhibition was measured relative to vehicle treated controls. The strain used in this assay is sgs1 mgt1
`Cc1ccc(S(=O)(=O)OCC(c2ccccc2)C(F)(F)F)cc1` (stereo not given) showed a growth inhibition of 12.4%. `O=[N+]([O-])c1ccc(/C(CBr)=N/N2CCCCCC2)cc1` gave a growth inhibition of -19.7%. `CCC1c2c(cc(=O)[nH]c2O)C(=O)N1C` (stereo not given) showed a growth inhibition of 3.95%. With `CC1CNC(=O)C(=O)N1` (stereo not given) the growth inhibition was 1.75%. `COC(=O)C(=O)C(C(=O)C=C(C)C)C(=O)C(=O)Nc1cc(C(F)(F)F)ccc1Cl` (stereo not given) showed a growth inhibition of 6%. With `COC(CC(=O)O)CC(C)CC(C)(C)C` (stereo not given) the growth inhibition was 38%. For `Nc1ccccc1N1C(=O)C(Cl)=C(Cl)C1=O`, the growth inhibition was 21.5%. In the case of `CC(C)(C)OC(=O)NC(Cc1ccccc1)C(=O)N[C@H]1c2ccsc2/C(=N/O)[C@H]1O` (stereo not given in full), the growth inhibition was 3.8%. For `C=CCC(CC=C)(C(=O)Nc1ccc2nc(C)cc(N)c2c1)C(=O)Nc1ccc2nc(C)cc(N)c2c1`, the growth inhibition was 22.1%. Work on `CCC(=O)Nc1ncnc2ncn(C(=O)CC)c12` yielded a growth inhibition of -32.9%. Work on `CCCSc1nc2c(c(=O)n(C)c(=O)n2C)n1C` yielded a growth inhibition of 10.2%. `C#CCI` showed a growth inhibition of 6.95%. `Cc1cccc(C2ON=C(c3ccccc3)N2C23CC4CC(CC(C4)C2)C3)c1` (stereo not given) showed a growth inhibition of -22.1%. Molecule `C=CNC(=S)n1nc(-c2ccccc2NC(=O)C(F)(F)F)c(=O)n(C(=S)NC=C)c1=S` has a growth inhibition of 30.4%. Work on `O=c1oc2ccc(Br)cc2cc1CCS` yielded a growth inhibition of -4.7%. For `CC(C)C(=O)NCc1ccccc1Sc1ccccc1CNC(=O)C(C)C`, the growth inhibition was -18.5%. `Cc1ccc(C(N)=Nc2ccccc2)cc1` gave a growth inhibition of -0.3%. For `CC1(C(Cl)Cl)C=CC(=O)c2ccccc21` (stereo not given), the growth inhibition was 21.4%. `C[P+]1(CCc2ccc(Cl)cc2)CC=CC1` showed a growth inhibition of -2.9%. Molecule `COc1ccc(C=Nc2ccc(O)cc2)cc1` has a growth inhibition of -8.35%. Molecule `CN1c2ccccc2N(C)C2C1N(C)c1ccccc1N2C` (stereo not given) has a growth inhibition of -12.4%. In the case of `CC(C)Oc1c(O)c2c3c(oc(=O)n3C=CC2c2ccccc2)c1OC(C)C` (stereo not given), the growth inhibition was 88.2% (active). For `CC1CCc2c(O)ccc(O)c21` (stereo not given), the growth inhibition was 2.5%. `N#CCC(=O)N/N=C1/C(=O)N(c2cc(Cl)ccc2Cl)C(=O)C(=O)C1c1nc2ccccc2s1` (stereo not given) showed a growth inhibition of 38.1%. In the case of `CCC(=O)/C=C/c1cc(OC)c(OC)c(OC)c1`, the growth inhibition was -4.4%. In the case of `CCc1cc(-c2ccc(OC)cc2)c(C#N)c(=S)n1C1OC(CO)C(O)C(O)C1O` (stereo not given), the growth inhibition was 6.4%. `OCCCNc1ncnc2[nH]ncc12` showed a growth inhibition of 11.6%. `CC(=O)N(CN1C(=O)CCC1C(=O)O)c1ccccc1` (stereo not given) gave a growth inhibition of -8.5%. With `O=C(C[N+]12CC=C(CO)C1C(O)CC2)c1ccc(Br)cc1` (stereo not given) the growth inhibition was -15.5%. Molecule `COc1cc(OC)c(OC)cc1/C=N/N=C(\N)NO` has a growth inhibition of -1.95%. For `O=C(Cc1ccccc1)N/N=C(/c1nc2ccc([N+](=O)[O-])cc2[nH]c1=O)C(O)c1ccco1` (stereo not given), the growth inhibition was -4.85%. In the case of `CN(C)CCN1C(=O)c2c(c3cccn3c3c2cnn3-c2ccccc2)C1=O`, the growth inhibition was 34%. `c1cc(C[S+]2CCCC2)ccc1C[S+]1CCCC1` gave a growth inhibition of -32%. For `N#CN1CC[C@@H]2CC3(CCC2C1)OCCO3` (stereo not given in full), the growth inhibition was 0.3%. `NCC(=O)Nc1ccc(C(=O)O)cc1` gave a growth inhibition of 7.6%. Molecule `O=C(NC(=S)c1ccccc1)Nc1ccccc1` has a growth inhibition of 6.85%. `COCN(COC)c1nc(CCC(Br)(Br)Br)nc(N(COC)COC)n1` gave a growth inhibition of 21.9%. `CCOC(=O)Cc1ccc2c(c1)sc1nc(-c3ccc(OC)cc3)cn12` showed a growth inhibition of 21.2%. With `COC(=O)C(N)C(C)C` (stereo not given) the growth inhibition was -10.3%. Molecule `CC(=O)Nc1ccc(S(=O)(=O)NCCC(=O)O)cc1` has a growth inhibition of 2.45%.
